# Laboratory results from PubChem BioAssay (NCATS).
# Unmarked numbers belong to inactive results. Records with an inconclusive call do not appear. Where a call stands in place of a potency, no number is given. Activity calls are given as the source filed them. Calls come from the whole dose curve; as a rule, active = well fitted curve in the direction sought with a large enough effect; inconclusive = small, poorly fitted or top-dose-only effect, or another doubt; inactive = no such curve, though single readings can be large; an effect the other way counts as inactive or inconclusive.
# How the values were obtained:
# [1] = molecular target: Metallo-beta-lactamase type 2 (Klebsiella pneumoniae) (UniProt C7C422); assay: qHTS to identify inhibitors of the New Delhi Metallo-beta-lactamase (NDM): assay validation screen against the NCATS LOPAC Collection (AID 1794843);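 note: nitrocefin turnover by NDM-1 measured as 485 nm absorbance at plateau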
# In short: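 NDM-1 at 2 nM final in 50 mM HEPES pH 7.0 with 1 uM ZnSO4 and 0.01% Tween20 was preincubated with library compounds in DMSO. Nitrocefin (50 uM stock) was then added, and absorbance at 485 nm was read at the kinetic plateau.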
# [2] = molecular target: Glutathione peroxidase 1 (Homo sapiens) (UniProt P07203); assay: Primary qHTS Assay for Inhibitors of Recombinant Selenoprotein Glutathione Peroxidase 1 (GPX1) (AID 1845191); note: nearly all actives have a fitted effect of over 65% in size
# In short: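 10 nM GPX1 + cpd, 30 min RT; start w/ 1 mM GSH, 0.5 mM cumene hydroperoxide, 0.5 mM NADPH, 100 nM GR, 0.01% BSA; buffer 50 mM Tris-HCl pH 7.5, 2 mM EDTA, 150 mM NaCl; Fl 340/450, 0 & 15 min.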
# [3] = molecular target: Phospholipid hydroperoxide glutathione peroxidase GPX4 (Homo sapiens) (UniProt P36969); assay: Primary qHTS Assay for Inhibitors of Recombinant Selenoprotein Glutathione Peroxidase 4 (GPX4) (AID 1845192); note: nearly all actives have a fitted effect of over 65% in size
# In short: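 NADPH consumption, followed by fluorescence at 340/450 nm between 0 and 15 min, reports GPX4 activity via coupled glutathione reductase (100 nM). Enzyme 200 nM was pre-exposed to compound 30 min; 0.5 mM cumene hydroperoxide and 1 mM GSH served as substrates.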
# [4] = Quantitative High-Throughput drug screen in 47 multiple myeloma cell lines against the NCATS MIPE library collection: Delta47_JCRB cell viability assay (AID 1918925; note: nearly all actives have a fitted effect of over 45% in size)
# In short: (§1)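 We plated 500 myeloma cells per well, pinned in MIPE 4.0 compounds, and incubated for 48 hours at 37C. ATP was then quantified with CellTiter-Glo, with DMSO and media-only wells defining 100% and 0%.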
# [5] = Quantitative High-Throughput drug screen in 47 multiple myeloma cell lines against the NCATS MIPE library collection: EJM_DSMZ cell viability assay (AID 1918926; note: nearly all actives have a fitted effect of over 30% in size)
# In short: as §1
# [6] = Viability counterscreen for agonist of constitutive androstane receptor (CAR) against the NCATS DSHEA and TCM libraries (AID 1794838);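 note: cells exposed to compound for 24 h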
# In short: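 In agonist mode, PK11195 is added at 0.75 uM final to HepG2-CYP2B6-hCAR cells dosed with test substances. Cultures incubate 24 h at 37C before a protease-based fluorogenic viability readout.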
# [7] = molecular target: Nuclear receptor subfamily 1 group I member 3 (Homo sapiens) (UniProt Q14994); assay: Primary qHTS for agonist of constitutive androstane receptor (CAR) against the NCATS DSHEA and TCM libraries (AID 1794839);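 note: HepG2 cells expressing human CAR with a CYP2B6 reporter plus PK11195 antagonist; luciferase reporter luminescence read with ONE-Glo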
# In short: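 Cells stably carrying hCAR and a CYP2B6 reporter (HepG2 background) are seeded and allowed 5 h to adhere. Substances at multiple concentrations are added alongside 0.75 µM PK11195, and luciferase signal is measured after 24 h.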
# [8] = HepG2 viability counterscreen (readout 2: ATP content) against the NCATS DSHEA and TCM libraries (AID 1794840);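 note: HepG2 cells exposed to substances for about 24 h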
# In short: (§2)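 Cytotoxicity was assessed in HepG2 cells plated at 1,000 cells/well and exposed for about 24 hours to a concentration series. Protease activity and ATP content were measured sequentially in each well.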
# [9] = HepG2 viability counterscreen (readout 1: protease activity) against the NCATS DSHEA and TCM libraries (AID 1794841);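 note: cells exposed to compounds for about 24 h before the protease read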
# In short: as §2
# [10] = Quantitative High-Throughput drug screen in 47 multiple myeloma cell lines against the NCATS MIPE library collection: FR4_PLB cell viability assay (AID 1918924; note: nearly all actives have a fitted effect of over 35% in size)
# In short: (§3)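 Primary qHTS used for cherry-picking: cells at 500/well, library compounds for 48 h (37C, 5% CO2), luminescent ATP assay.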
# [11] = Quantitative High-Throughput drug screen in 47 multiple myeloma cell lines against the NCATS MIPE library collection: AMO1_DSMZ cell viability assay (AID 1918927; note: nearly all actives have a fitted effect of over 30% in size; note: potency is the fitted concentration of half-maximal effect)
# In short: as §1
# [12] = Quantitative High-Throughput drug screen in 47 multiple myeloma cell lines against the NCATS MIPE library collection: ARP1_JJKsccF8 cell viability assay (AID 1918928; note: nearly all actives have a fitted effect of over 40% in size)
# In short: (§4)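 Myeloma cells, 500 per well, were exposed to MIPE 4.0 drugs by pin transfer for 48 h at 37 °C, 5% CO2. Viability was read as ATP luminescence with CellTiter-Glo, normalised to DMSO-only (100%) and medium-only (0%) wells.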
# [13] = Quantitative High-Throughput drug screen in 47 multiple myeloma cell lines against the NCATS MIPE library collection: ARD_JJKsccE7 cell viability assay (AID 1918929)
# In short: as §1
# [14] = Quantitative High-Throughput drug screen in 47 multiple myeloma cell lines against the NCATS MIPE library collection: Karpas620_DSMZ cell viability assay (AID 1918959); note: nearly all actives have a fitted effect of over 30% in size
# In short: as §3
# [15] = Quantitative High-Throughput drug screen in 47 multiple myeloma cell lines against the NCATS MIPE library collection: KMM1_JCRB cell viability assay (AID 1918960); note: nearly all actives have a fitted effect of over 30% in size
# In short: as §4
# [16] = molecular target: Luciferin 4-monooxygenase (Photinus pyralis) (UniProt P08659); assay: Primary firefly luciferase (FLuc) qHTS assay for identification of artifact compounds. (AID 1845220); conditions: outcome: dose series up to 54.1 µM; note: nearly all actives have a fitted effect of over 60% in size
# In short: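 Cell-free, 1536-well qHTS. Buffer pH 7.6 with 0.01% Tween-20 and 0.05% BSA; 10 uM D-luciferin, 10 uM ATP; 10 nM P. pyralis luciferase; luminescence after 5 min.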
# [17] = Primary fluorescence-based thiol-reactive (MSTI) qHTS assay for identification of artifact compounds. (AID 1845221);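 note: thiol-reactive compounds lower the probe fluorescence signal; nearly all actives have a fitted effect of over 65% in size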
# In short: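 MSTI probe at 4 uM final in 2% DMSO/PBS pH 7.4; compounds, 1 h at room temperature in dark. Fluorescence Ex/Em 525/598 nm, normalised to Acetyl-MSTI and MSTI, fitted to 4-parameter Hill.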
# [18] = system: Nanoluciferase (engineered Oplophorus gracilirostris luciferase); assay: Primary Nanoluciferase (NLuc) qHTS assay for identification of artifact compounds. (AID 1845222)
# In short: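 Compounds are pinned into diluted (1:55) conditioned medium of NLuc-expressing S16 cells and held 15 min at room temperature protected from light. Nano-Glo substrate follows, and luminescence is read 5 min later.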
# [19] = Primary redox qHTS assay for identification of artifact compounds. (AID 1845223)
# In short: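 Amplex Red (25 uM) and HRP (250 mU/mL) in HBSS, with compounds for 15 min, then 250 uM DTT for 30 min, room temperature, dark. Fluorescence 525/598 nm read; normalized to DMSO and 10 uM DA3003; Hill fit.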
# [20] = Quantitative High-Throughput drug screen in 47 multiple myeloma cell lines against the NCATS MIPE library collection: Karpas417_ECACC cell viability assay (AID 1918961); conditions: Karpas417 myeloma viability, CellTiter-Glo ATP luminescence, 48 h; viability (% of DMSO): at 45.8 µM (top of the series)
# In short: as §1
# Sequence of Phospholipid hydroperoxide glutathione peroxidase GPX4 (Homo sapiens) (P36969 whole entry, looked up): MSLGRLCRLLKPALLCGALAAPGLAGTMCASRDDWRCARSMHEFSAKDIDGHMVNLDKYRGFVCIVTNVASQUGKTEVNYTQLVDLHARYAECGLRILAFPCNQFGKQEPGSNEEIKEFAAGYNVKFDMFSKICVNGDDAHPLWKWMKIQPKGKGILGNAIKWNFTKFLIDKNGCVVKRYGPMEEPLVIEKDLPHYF
# Sequence of Glutathione peroxidase 1 (Homo sapiens) (P07203 whole entry, looked up): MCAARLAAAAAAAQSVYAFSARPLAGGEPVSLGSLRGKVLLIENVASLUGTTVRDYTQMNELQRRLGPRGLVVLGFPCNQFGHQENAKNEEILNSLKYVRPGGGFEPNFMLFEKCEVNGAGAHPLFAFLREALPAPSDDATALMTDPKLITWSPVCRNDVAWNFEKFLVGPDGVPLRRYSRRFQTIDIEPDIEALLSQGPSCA
# Sequence of Metallo-beta-lactamase type 2 (Klebsiella pneumoniae) (C7C422 whole entry, looked up): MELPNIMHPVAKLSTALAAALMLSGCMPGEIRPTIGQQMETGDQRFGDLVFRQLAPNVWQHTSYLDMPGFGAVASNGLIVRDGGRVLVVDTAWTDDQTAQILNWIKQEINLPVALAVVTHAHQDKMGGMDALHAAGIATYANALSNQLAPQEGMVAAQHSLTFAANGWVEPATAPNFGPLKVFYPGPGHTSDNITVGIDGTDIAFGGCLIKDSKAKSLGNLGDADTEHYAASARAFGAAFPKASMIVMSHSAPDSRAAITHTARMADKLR
# Sequence of Nuclear receptor subfamily 1 group I member 3 (Homo sapiens) (Q14994 whole entry, looked up): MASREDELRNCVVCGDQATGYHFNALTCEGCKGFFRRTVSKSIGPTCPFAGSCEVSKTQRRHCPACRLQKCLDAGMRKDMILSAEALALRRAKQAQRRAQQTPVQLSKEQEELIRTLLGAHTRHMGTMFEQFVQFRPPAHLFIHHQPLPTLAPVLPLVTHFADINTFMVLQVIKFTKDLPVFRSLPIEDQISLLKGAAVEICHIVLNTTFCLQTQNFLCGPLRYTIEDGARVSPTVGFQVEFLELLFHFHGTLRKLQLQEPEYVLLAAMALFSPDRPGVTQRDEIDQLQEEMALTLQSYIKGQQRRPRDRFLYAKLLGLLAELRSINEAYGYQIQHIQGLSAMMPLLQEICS
compound,measurement,setting,value
CCN(CC)CC#CCOC(=O)C(O)(c1ccccc1)C1CCCCC1 (centres undefined),outcome,[1],inactive
same,Potency,[2],inactive
same,Potency,[3],inactive
same,Potency,[4],inactive
same,Potency,[5],inactive
NNC(=O)c1ccncc1,outcome,[6],inactive
same,outcome,[7],inactive
same,outcome,[8],inactive
same,outcome,[9],inactive
same,Potency,[2],inactive
same,Potency,[10],inactive
same,Potency,[4],inactive
same,Potency,[11],inactive
same,Potency,[12],inactive
same,Potency,[13],inactive
same,Potency,[14],inactive
same,Potency,[15],inactive
O=P(O)(O)C(O)(Cc1cccnc1)P(=O)(O)O,Potency,[2],inactive
same,Potency,[3],inactive
same,"activity change, negative = inhibition",[16],-16.9% [at 6.45 µM]
same,outcome,[16],inactive
same,Potency,[17],inactive
same,outcome,[18],inactive
same,Potency,[19],inactive
same,Potency,[10],inactive
same,Potency,[4],inactive
same,Potency,[11],inactive
same,Potency,[14],inactive
same,Potency,[15],inactive
Cc1onc(-c2ccccc2Cl)c1C(=O)N[C@@H]1C(=O)N2[C@@H]1SC(C)(C)[C@@H]2C(=O)O,Potency,[2],inactive
same,Potency,[3],inactive
same,outcome,[16],inactive
same,Potency,[17],inactive
same,outcome,[18],inactive
same,Potency,[19],inactive
same,Potency,[10],inactive
same,Potency,[4],inactive
same,Potency,[11],inactive
same,Potency,[12],inactive
same,Potency,[13],inactive
same,Potency,[14],inactive
same,Potency,[15],inactive
same,Potency,[20],inactive
CC1CC2C3CCC4=CC(=O)C=C[C@]4(C)[C@@]3(F)[C@@H](O)C[C@]2(C)[C@@]1(O)C(=O)CO (some centres undefined),outcome,[1],inactive
same,Potency,[2],inactive
same,Potency,[3],inactive
same,Potency,[5],inactive
same,Potency,[11],833 nM (active)
Cc1cc(NS(=O)(=O)c2ccc(N)cc2)no1,Potency,[2],inactive
same,Potency,[3],inactive
same,Potency,[10],inactive
same,Potency,[4],inactive
same,Potency,[5],inactive
same,Potency,[11],inactive
same,Potency,[12],inactive
same,Potency,[13],inactive
same,Potency,[14],inactive
same,Potency,[15],inactive
O=C(O)c1cccnc1,outcome,[6],inactive
same,outcome,[7],inactive
same,outcome,[8],inactive
same,outcome,[9],inactive
same,Potency,[2],inactive
same,Potency,[3],inactive
same,Potency,[10],inactive
same,Potency,[4],inactive
same,Potency,[5],inactive
same,Potency,[11],inactive
same,Potency,[13],inactive
same,Potency,[14],inactive
same,Potency,[15],inactive
same,Potency,[20],inactive
CCN1CCCC1CNC(=O)c1cc(S(N)(=O)=O)ccc1OC (centres undefined),outcome,[1],inactive
same,Potency,[2],inactive
same,Potency,[3],inactive
same,Potency,[4],inactive
same,Potency,[11],inactive
same,Potency,[12],inactive
same,Potency,[13],inactive
same,Potency,[14],inactive
same,Potency,[15],inactive
same,Potency,[20],inactive
Cc1c(-c2ccc(O)cc2)n(Cc2ccc(OCCN3CCCCCC3)cc2)c2ccc(O)cc12,Potency,[2],inactive
same,Potency,[3],inactive
NC(=O)c1cccc(N)c1,outcome,[1],inactive
same,Potency,[2],inactive
same,Potency,[3],inactive
same,Potency,[10],inactive
same,Potency,[4],inactive
same,Potency,[5],inactive
same,Potency,[11],inactive
same,Potency,[12],inactive
same,Potency,[14],inactive
same,Potency,[15],inactive
